CYP2C19 act: cytochrome P450 2C19 (human) activation; activation factor at 5 µM; recombinant CYP2C19, luciferin-H EGE luminescence; stronger effect = higher value; 0 = fully inhibited enzyme, 1 = untreated enzyme; 96,000 tested, under 10 active; P33261; AID 1025;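 active means activation factor of at least 2 at 5 µM in the primary screen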
Target sequence (P33261 whole entry, looked up): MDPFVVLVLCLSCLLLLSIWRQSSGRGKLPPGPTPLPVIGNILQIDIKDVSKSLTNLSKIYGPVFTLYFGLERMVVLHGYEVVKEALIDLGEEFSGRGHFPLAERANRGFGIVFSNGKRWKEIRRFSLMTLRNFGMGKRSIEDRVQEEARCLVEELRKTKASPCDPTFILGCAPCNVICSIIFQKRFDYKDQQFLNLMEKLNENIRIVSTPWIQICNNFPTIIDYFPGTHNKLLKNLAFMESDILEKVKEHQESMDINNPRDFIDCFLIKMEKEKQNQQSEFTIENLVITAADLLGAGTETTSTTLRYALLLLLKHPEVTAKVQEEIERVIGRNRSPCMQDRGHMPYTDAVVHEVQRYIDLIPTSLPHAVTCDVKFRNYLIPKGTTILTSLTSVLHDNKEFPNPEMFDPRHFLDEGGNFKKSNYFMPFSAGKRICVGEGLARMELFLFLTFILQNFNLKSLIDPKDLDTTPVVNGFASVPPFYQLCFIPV
CYP2C19 inhib: blocks human cytochrome P450 2C19; inhibition, % at 5 µM; 96,000 compounds, 21% hits; CYP2C19 Supersomes, luciferin-H EGE luminescence, 30 min;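 active means CYP2C19 inhibition above a set limit at 5 µM in the primary screen, cut at about 50% in these data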
E-sel TNF inh: blocks E-selectin expression induced by TNF alpha. 120,000 compounds, 0.71% hits. HUVEC TNFa-induced E-selectin immunofluorescence, high content. AID 1246. inhibition, % at 2 µM;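 active means inhibition above the batch mean plus 3 SD, and confirmed as a hit on visual image review, cut at about 43% in these data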
F-actin modifier: modifiers of cytoskeleton assembly | AID 836 | HUVEC TNFa F-actin phalloidin imaging, high content | inhibition, % at 2 µM | 91,000 compounds, 0.18% hits;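 active means inhibition above the batch mean plus 3 SD and confirmed as a hit by visual image inspection, cut at about 30% in these data, passing the limit was not always enough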
CYP2C9 inh: blocks human cytochrome P450 2C9. CYP2C9 Supersomes, luciferin-H conversion, luminescence. AID 777. 96,000 compounds, 20% hits. P11712. inhibition, % at 5 µM;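 active means blocking of liver enzyme CYP2C9 beyond about 50% at 5 µM, limit read from the data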
CYP2C9 act: increases human cytochrome P450 2C9 activity; recombinant CYP2C9, luciferin-H conversion, luminescence; stronger effect = higher value; factor 1 = untreated enzyme, 0 = blocked; activation factor at 5 µM; P11712; 96,000 compounds, 1.4% hits;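 active means activation factor of 2 or more for CYP2C9 at a 5 µM dose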
Of the large screens only hits and unclear results are named; the others gave an inactive call. Compounds with a hit are over-represented: about 22% of the library has one in this group of screens.

CS(=O)(=O)N(Cc1ccccc1)c1ccc(C(=O)N2CCOCC2)cc1	none
Cc1ccc(S(=O)(=O)C(C#N)c2nc3ccccc3nc2N2CC(C)OC(C)C2)cc1C (stereo not drawn)	none (no result: E-sel TNF inh)
O=S(=O)(NC1CCCCCC1)c1ccc(Br)s1	none (no result: CYP2C19 act, CYP2C19 inhib, CYP2C9 inh, CYP2C9 act)
CC(C)COc1ccc(/C=C2/Sc3ccccc3C2=O)cc1	none
CCN1CCN(C(=O)c2ccccc2N(Cc2ccccc2)S(C)(=O)=O)CC1	none (no result: F-actin modifier)
Cc1csc(SCC(=O)Nc2cccc(S(=O)(=O)N3CCCC3)c2)n1	CYP2C19 inhib 81, CYP2C9 inh 78
CC(C)N(CCc1ccncc1)C(=O)Nc1ccc(F)cc1	CYP2C19 inhib 97.0, CYP2C9 inh 86.9
Cc1ccccc1NC(=O)N1CCN(c2ncccn2)CC1	none (no result: CYP2C19 act, CYP2C19 inhib, F-actin modifier, CYP2C9 inh, CYP2C9 act)
O=C1NCC(c2ccccc2)C1C(=O)N/N=C\c1ccc(-c2ccc(Cl)c(Cl)c2)o1 (stereo not drawn)	CYP2C9 inh 67
CCC(c1nnnn1CC1CCCO1)N(CCCO)Cc1cc2cccc(C)c2[nH]c1=O (stereo not drawn)	none
FC(F)(F)c1nnc2c(Sc3ccccc3)nc3ccc(Cl)cc3n12	CYP2C19 inhib 50
O=C(NCc1cn2ccsc2n1)c1cccc(C(F)(F)F)c1	none
O=C(NCc1ccccc1)NC(=O)c1ccccc1	none
COc1ccc2c(c1)c(=O)oc1cc(OCC(=O)N3CCc4ccccc4C3)ccc12	CYP2C9 inh 61 (no result: E-sel TNF inh)
COc1ccc(NC(=O)c2ccc(S(=O)(=O)N(C)C)cc2)cc1OC	none (no result: F-actin modifier)
COC(=O)CN1C(c2ccccc2)=Nc2ccc(Cl)cc2C1c1ccccc1 (stereo not drawn)	none
Cc1ccc(NC(=O)CCC(=O)NNC(=O)COc2cccc3ccccc23)c(C)c1	none
Cc1c(C(=O)OC(C)C)[nH]c2c1C(=O)CC(C)(C)C2	CYP2C19 inhib 75, CYP2C9 inh 76
O=C(COC(=O)CSCC(=O)N1CCCCC1)Nc1ccc(Cl)cc1	none
COc1ccc2c(c1OC)C(=O)N1c3ccccc3C(=O)N(c3ccccc3)C21 (stereo not drawn)	CYP2C9 inh 59
COc1cc(C(=O)NCC2CCCO2)cc(OC)c1OC (stereo not drawn)	none (no result: CYP2C19 act, CYP2C19 inhib, CYP2C9 inh, CYP2C9 act)
Cc1cc(NC(=O)Cn2nc(C(F)(F)F)c3c2CCC3)no1	none
O=C(CCCN1C(=O)c2ccccc2C1=O)Nc1ccc(S(=O)(=O)N2CCCCC2)cc1	CYP2C19 inhib 63, CYP2C9 inh 94
CCCNC(=O)C(C)n1c2ccccc2c2nc(=O)cc(C)n21 (stereo not drawn)	none
O=S1(=O)N=C(Nc2ccc(S(=O)(=O)N3CCCCC3)cc2)c2ccccc21	none (no result: F-actin modifier)
CCCCC1(C)Nc2ccccc2-c2nc3ccccc3n21 (stereo not drawn)	CYP2C19 inhib 81, CYP2C9 inh 57
CCc1nc(Nc2ccc(OC)c(OC)c2)c2nnn(Cc3ccccc3Cl)c2n1	none (no result: CYP2C19 act, CYP2C19 inhib, CYP2C9 inh, CYP2C9 act)
O=C(CN(C(=O)C1COc2ccccc2O1)c1ccccc1)NCC1CCCO1 (stereo not drawn)	CYP2C19 inhib 51 (no result: E-sel TNF inh)
Cc1ccc(C)c(-n2c(SCC(=O)Nc3nonc3C)nnc2-c2ccoc2C)c1	CYP2C9 inh 82.2
CC1(C)NC(=O)N(CC(O)COc2cccc(F)c2)C1=O (stereo not drawn)	CYP2C19 inhib 69.1 (no result: E-sel TNF inh)
Cc1ccc(CNC(=O)NCc2ccccc2)cc1	none (no result: CYP2C19 act, CYP2C19 inhib, F-actin modifier, CYP2C9 inh, CYP2C9 act)
CCOC(=O)C(NCc1ccccc1OC)(NC(=O)c1ccccc1)C(F)(F)F (stereo not drawn)	CYP2C9 inh 63
COc1ccc2cc(CN(Cc3ccco3)C(c3nnnn3C3CCCCC3)C(C)C)c(=O)[nH]c2c1 (stereo not drawn)	none (no result: F-actin modifier)
O=c1oc2ccccc2n1CCc1ccccc1	CYP2C19 inhib 86.1
CCOC(=O)CSc1nnnn1-c1cccc2ccccc12	none (no result: CYP2C19 act, CYP2C19 inhib, CYP2C9 inh, CYP2C9 act)
COc1ccc(OC)c(C(C)NC(=O)c2ccco2)c1 (stereo not drawn)	CYP2C19 inhib 82, CYP2C9 inh 66 (no result: E-sel TNF inh)
Cc1ccc(S(=O)(=O)NCC(=O)OCC(=O)c2cccs2)cc1	none
C1=C(c2ccccc2)CCN(c2ncnc3nc[nH]c23)C1	CYP2C19 inhib 54 (no result: F-actin modifier)
COc1ccc(C(=O)C2CCCN(S(=O)(=O)c3cccnc3)C2)c(C)c1 (stereo not drawn)	none (no result: CYP2C19 act, CYP2C19 inhib, F-actin modifier, CYP2C9 inh, CYP2C9 act)
O=c1[nH]c2cc3c(cc2cc1CN(CCc1ccccc1)Cc1nnnn1CC1CCCO1)OCO3 (stereo not drawn)	none (no result: F-actin modifier)
O=C(CN1CCN(C(=O)c2ccco2)CC1)Nc1ccccc1-c1ccccc1	CYP2C19 inhib 76, CYP2C9 inh 80 (no result: E-sel TNF inh)
CC(C)CC(=O)NC(Nc1ccc([N+](=O)[O-])cc1)C(Cl)(Cl)Cl (stereo not drawn)	none (no result: CYP2C19 act, CYP2C19 inhib, F-actin modifier, CYP2C9 inh, CYP2C9 act)
Cc1c(Cl)cccc1N1C(=O)CC(N(O)c2ccccc2)C1=O (stereo not drawn)	CYP2C19 inhib 94, E-sel TNF inh 100, CYP2C9 act 2.6
COC(=O)c1sc(S(=O)(=O)NCc2ccccc2)c(C(=O)OC)c1C	CYP2C19 inhib 83, CYP2C9 inh 60
COCCSc1nnc(NC(=O)CSCc2ccccc2)s1	CYP2C9 inh 59.0
Cc1oncc1C(=S)Nc1ccccc1	none (no result: E-sel TNF inh)
COc1ccc(Cn2c(CCC(=O)Nc3ccccc3OC)nc3cccnc32)cc1	none (no result: CYP2C19 act, CYP2C19 inhib, F-actin modifier, CYP2C9 inh, CYP2C9 act)
Cc1ccc(CNC(=O)CSc2c3c(nc4ccc(Cl)cc24)CCCC3)o1	CYP2C9 inh 61.0 (no result: E-sel TNF inh)
CCC(C)n1c(SC(C)C#N)nc2ccccc2c1=O (stereo not drawn)	CYP2C9 inh 70
COc1ccc(S(=O)(=O)C(C#N)c2nc3ccccc3nc2N2CCCC(C)C2)cc1 (stereo not drawn)	CYP2C19 inhib 86, CYP2C9 inh 93
FC(F)(F)c1nc2ccccc2n2c(-c3ccc(Cl)cc3Cl)nnc12	none
CCOC(=O)c1sc2nc(CN3CCCCC3)nc(Cl)c2c1C	none (no result: CYP2C19 act, CYP2C19 inhib, F-actin modifier, CYP2C9 inh, CYP2C9 act)
Cn1nc(-c2ccccc2)c(C(=O)Nc2ccc(C(F)(F)F)cc2)c1Cl	none
Cn1ccnc1SCC(=O)Nc1cccc(C(F)(F)F)c1	CYP2C19 inhib 87 (no result: F-actin modifier)
CC(=O)c1sc(NC(=O)c2ccc(Cn3cc(Br)cn3)o2)nc1C	CYP2C9 inh 78 (no result: E-sel TNF inh, F-actin modifier)
CCNC(=S)NNC(=O)C(c1ccccc1)c1ccccc1	none
Cc1cc(=O)n2[nH]c(-c3cccnc3)nc2n1	none (no result: E-sel TNF inh)
COc1ccc(CCNC(=O)c2ccc3c(c2)OCCO3)cc1	none (no result: CYP2C19 act, CYP2C19 inhib, F-actin modifier, CYP2C9 inh, CYP2C9 act)
CCCCn1c(SCC(=O)Nc2cc(C(F)(F)F)ccc2Cl)nnc1C(CC)N(C)C (stereo not drawn)	none (no result: CYP2C19 act, CYP2C19 inhib, F-actin modifier, CYP2C9 inh, CYP2C9 act)
Cc1cc(/C=C(\C#N)C(=O)NC2CCCCCC2)c(C)n1C	none (no result: CYP2C19 act, CYP2C19 inhib, F-actin modifier, CYP2C9 inh, CYP2C9 act)
O=C(CCCN1C(=O)c2ccccc2C1=O)OC1CSCC1NC(=O)c1ccccc1 (stereo not drawn)	CYP2C19 inhib 70
Cc1ccc(S(=O)(=O)NC(CC(=O)NC2CCCC2)c2ccco2)cc1 (stereo not drawn)	CYP2C19 inhib 58.2
